Measurements as given in PubChem BioAssay (NCI).
Compounds without any hit were thinned out: in the full panel of roughly 79,000, 15% have a hit. The source made the active and inactive calls. Rule as the data show it: active = growth inhibition above about 70%; inactive = the rest.

Legend:
[1] = NCI Yeast Anticancer Drug Screen. Data for the rad50 strain (AID 155);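 also: 0% = growth of vehicle-only cultures of the same strain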; conditions: S. cerevisiae rad50 strain growth inhibition; at 50.0 µM; active compounds read high
How it was run: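 Growth of the mutant yeast was measured after compound exposure and referenced to vehicle-treated cultures.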

[2] = NCI Yeast Anticancer Drug Screen. Data for the mec2-1 strain (AID 157); conditions: S. cerevisiae mec2-1 strain, at 50.0 µM, active compounds read high
How it was run: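 Cells of the genetically defined mec2-1 yeast strain are incubated with test compound. Inhibition of growth is calculated against vehicle-treated controls.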

[3] = NCI Yeast Anticancer Drug Screen. Data for the sgs1 mgt1 strain (AID 161);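 also: 0% = growth of cultures given vehicle only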; conditions: S. cerevisiae sgs1 mgt1 strain, at 50.0 µM, active compounds read high
How it was run: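 Test agents were incubated with a DNA-repair-mutant yeast strain. Growth was then read and compared against vehicle-treated controls.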

[4] = NCI Yeast Anticancer Drug Screen. Data for the cln2 rad14 strain (AID 165);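 also: 0% = growth equal to vehicle treated cultures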; conditions: S. cerevisiae cln2 rad14 strain, at 50.0 µM, active compounds read high
How it was run: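 The screen exposed genetically defined yeast (cln2 rad14) to test compounds and scored growth inhibition relative to vehicle-treated controls.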

[5] = NCI Yeast Anticancer Drug Screen. Data for the bub3 strain (AID 167); conditions: S. cerevisiae bub3 mutant strain, at 50.0 µM, active compounds read high
How it was run: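 Whole-cell yeast assay. The mutant strain was incubated with compounds, and growth inhibition was determined by comparison with vehicle-treated cells.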

[6] = NCI Yeast Anticancer Drug Screen. Data for the mlh1 rad18 strain (AID 175); conditions: S. cerevisiae mlh1 rad18 strain growth inhibition; at 50.0 µM; active compounds read high
How it was run: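 Compound-treated yeast growth, normalised to vehicle controls. Strain bears defined DNA repair mutations.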

Measured: growth inhibition

CC(C)COC(=O)C(=O)OCC(C)C
inactive: [1] 14.9% | [2] 23.1% | [3] -6.45% | [4] 34% | [5] -5.05% | [6] -14.7%

CC(O)CC(C)O (stereo not drawn)
inactive: [1] 1.9% | [2] -4.6% | [3] 2.95% | [4] -3.45% | [5] 6.15% | [6] 2.3%

CO[C@H]1C=C[C@]23c4cc5c(cc4CN(CC2O)[C@@H]3C1)OCO5 (stereo partly drawn)
inactive: [1] 8.65% | [2] -11.7% | [3] 26.4% | [4] 12.6% | [5] 2.55% | [6] -20.9%

Cc1c(CCO)sc[n+]1CC(=O)c1ccccc1
inactive: [1] -14.5% | [2] -19% | [3] -3.7% | [4] 1.55% | [5] 2.3% | [6] 1%

CCCCCCCCNC(=O)CBr
inactive: [1] 5.3% | [2] 9.85% | [3] 22.8% | [4] -25.4% | [5] 13.3% | [6] 6.15%

CCOc1ccc(Cc2ccccc2)cc1
inactive: [1] -8.95% | [2] -23.9% | [3] -7% | [4] 1.5% | [5] -8.25% | [6] -5.35%

COC(=O)CC1(C(=O)OC)OC(=O)c2ccccc2N1C (stereo not drawn)
inactive: [1] 8.2% | [2] 12% | [3] 19.9% | [4] -24.6% | [5] -8.35% | [6] 12.3%

Cc1ccc(Cc2ccc(CCc3ccc(Cc4ccc(C)cc4)cc3)cc2)cc1
inactive: [1] 10.2% | [2] 7.15% | [3] 18.6% | [4] 32.4% | [5] 12.2% | [6] 11.5%

NCCNCCCCCCNC(=O)c1cccc2cc3ccccc3nc12
inactive: [1] -6.7% | [2] -25.4% | [3] -30.1% | [4] -7.55% | [5] -14% | [6] -102%

CC(=O)NC1=N/C(=C\c2ccc(Cl)cc2)C(=O)N1/C=C1\C(=O)Oc2ccccc2C1=O
inactive: [1] 50% | [2] 13.9% | [3] 24.9% | [4] 26% | [5] 49.7% | [6] 41.9%

O=C1C2(CCCC13N=NCC3c1ccccc1)N=NCC2c1ccccc1 (stereo not drawn)
inactive: [1] 28.9% | [2] -19.1% | [3] -0.95% | [4] -4.9% | [5] 0.85% | [6] 38.5%

O=c1oc2nc(-c3ccccc3)[nH]c(=O)c2c(O)c1Cc1ccccc1
inactive: [1] 6.35% | [2] 2.75% | [3] 1.55% | [4] 8.7% | [5] 27.6% | [6] 26.9%

CC(=O)OC1OC(COC(=O)c2ccccc2)C(OC(=O)c2ccccc2)C1OC(=O)c1ccccc1 (stereo not drawn)
inactive: [1] -60.6% | [2] -12.8% | [3] -13.2% | [4] -33.9% | [5] -0.65% | [6] 2.95%

C=C(C)C(=O)NC(N)=NC#N
inactive: [1] -44% | [2] -9.25% | [3] -5.4% | [4] -13.8% | [5] -1.55% | [6] 6.15%

C=C(Cl)Cc1c(O)c2c(c(O)c1CC(=C)Cl)C(=O)c1ccccc1C2=O
inactive: [1] -39.2% | [2] -42.7% | [3] -50% | [4] 1.8% | [5] -18.1% | [6] -33.5%

COc1cc(N(Cc2ccc3oc(=O)c(-c4ccccc4)nc3c2)Cc2ccc3oc(=O)c(-c4ccccc4)nc3c2)cc(OC)c1OC
inactive: [1] 29.6% | [2] -2.45% | [3] 13.5% | [4] -35.1% | [5] 15% | [6] 9.15%

O=C1c2cccc3cc([N+](=O)[O-])cc(c23)C(=O)N1Cc1cccnc1
inactive: [1] 42.5% | [2] 15.6% | [3] 38.6% | [4] 19% | [5] 10.5% | [6] 10.8%

COc1ccc(N2C(=O)C3c4[nH]c5ccc(C)cc5c4C4CCC(C)CC4C3C2=O)cc1 (stereo not drawn)
inactive: [1] -24.2% | [2] -0.6% | [3] 1.65% | [4] -6.9% | [5] -13.3% | [6] -4.55%

C=CC1(c2ccc3ccccc3c2)OCC(CC)(CC)CO1
inactive: [1] -18.1% | [2] 7.15% | [3] -3.6% | [4] -4.7% | [5] 7.75% | [6] 21.5%

CCc1ccc(N=Nc2ccc(Br)cc2)cc1
inactive: [1] 8.85% | [2] -18% | [3] -4.95% | [4] 6.85% | [5] 2.85% | [6] -10.3%

Cc1cnc2c(N)nc(-c3ccccc3)nc2n1
inactive: [1] 8.55% | [2] -2.1% | [3] -6.9% | [4] -39.4% | [5] -5.15% | [6] -0.45%

CC(=O)CC1CCCC1
inactive: [1] 19.4% | [2] 0.6% | [3] 19.9% | [4] 15.9% | [5] 5.3% | [6] 17.9%

O=C(O)/C=C\C(=O)Nc1ccccc1
inactive: [1] 10.2% | [2] 15.8% | [3] -16.1% | [4] -53.5% | [5] -3.25% | [6] 11.5%

S=C1N(c2ccc(Br)cc2)C2=Nc3ccccc3SC(=C2N=Nc2ccccc2)N1c1ccc(Cl)cc1
inactive: [1] -13.6% | [2] 20.9% | [3] -8.8% | [4] 14.5% | [5] -1.15% | [6] -3%

CC(=O)OCCCC(CCCOC(C)=O)OC(C)=O
inactive: [1] -7.7% | [2] -6.85% | [3] 12.2% | [4] -12.8% | [5] 5.25% | [6] 29.2%

O=C(S)C(=O)Cc1cn[nH]n1
inactive: [1] -3.95% | [2] -1.9% | [3] -4.5% | [4] 6.15% | [5] -7.25% | [6] -26.8%

CC(C)=CCCC(=O)C(c1nc2n(c1O)C(=N)N=N2)c1nc2n(c1O)C(=N)N=N2 (stereo not drawn)
inactive: [1] 12.1% | [2] 7.65% | [3] 2.1% | [4] 7.9% | [5] 5.55% | [6] 20.6%

COC(=O)C1(C(=O)Nc2ccccc2)N=N1
inactive: [1] 13.7% | [2] 7.55% | [3] 2.5% | [4] 3.35% | [5] -4.45% | [6] 8.15%

OC(C1CCCCC1)(C1CCC2(CCCCC2)CC1)C1CCCC2CCCCC21 (stereo not drawn)
inactive: [1] 29.9% | [2] 5% | [3] 30.9% | [4] 21.5% | [5] 1.35% | [6] 20.1%

CN(NC(=O)/C(=C\c1ccccc1Cl)NC(=O)c1ccccc1)c1cn[nH]c(=O)c1Cl
inactive: [1] -13.2% | [2] -11.8% | [3] -16.4% | [4] 9.1% | [5] -3.75% | [6] -6.85%

CC(=O)Nc1cc2cc(NC=C(C#N)C#N)ccc2oc1=O
inactive: [1] -1.8% | [2] -27.3% | [3] 14.1% | [4] 15.9% | [5] 18.3% | [6] -2.5%

COC(=O)c1ccc(C)[n+](C2OC(COC(=O)c3ccccc3)C(OC(=O)c3ccccc3)C2OC(=O)c2ccccc2)c1 (stereo not drawn)
inactive: [1] 5.2% | [2] 3.45% | [3] 8% | [4] -25.6% | [5] -14.2% | [6] 29.1%

C1=Nc2ccccc2/C1=C/c1c[nH]c2ccccc12
inactive: [1] 11.2% | [2] -10.1% | [3] 5.2% | [4] 17.9% | [5] 1.05% | [6] 17.9%

CCOC(=O)c1cn(C)c2c1C(=O)C(C(=O)OCC)CC(=O)N2 (stereo not drawn)
inactive: [1] -4.55% | [2] -4.15% | [3] -11.6% | [4] -53.6% | [5] -6.4% | [6] -8.25%

Cn1nc(-c2cccc(-c3nn(C)c(=NCCO)s3)n2)sc1=NCCO
inactive: [1] -29.8% | [2] -25.4% | [3] -51% | [4] -6.7% | [5] -28.1% | [6] -40.6%

OC1(c2ccc(-c3ccc(-c4ccc(C5(O)C(c6ccccc6)=C(c6ccccc6)C(c6ccccc6)=C5c5ccccc5)cc4)cc3)cc2)C(c2ccccc2)=C(c2ccccc2)C(c2ccccc2)=C1c1ccccc1
inactive: [1] 1.05% | [2] 4.4% | [3] 6.8% | [4] -3.9% | [5] -1.8% | [6] 2%

Cc1ccc(NC(=O)C(=O)CC(=O)c2c(C)n([O-])c3ccccc3[n+]2=O)cc1
inactive: [1] 5.65% | [2] 6.95% | [3] -6.5% | [4] 16.4% | [5] -1.55% | [6] 17.4%

C=C1CCC2[C@](C)(CCC[C@]2(C)C(=O)O)[C@@H]1CCc1ccoc1 (stereo partly drawn)
active: [1] 70.8% | [3] 73% | [4] 77% | [5] 73.8% | [6] 78.8%
inactive: [2] 59.9%
